# Assay results taken from the supplement of paper PMC4709259.
# Structures can show the parent of a compound that is named as a salt. ± gives the standard deviation.
# Tests used:
# [1] = test system: Jurkat; test: mean cell size (FSC-A) relative to DMSO control (fraction of control); higher = larger cells; conditions: 48 h
# Method in brief: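 Jurkat cells seeded at 600 cells/µl were incubated 1 h, then exposed for 48h to the Enzo Screen-Well FDA Approved Drug Library v2.0 at 25µM in 0.9% (v/v) final DMSO. Drugs that cut counts below 20% of controls were diluted 10-fold and retested, down to 25nM. Cell count and mean cell size (forward scatter area) were read on an Accuri C6 flow cytometer, relative to solvent-only controls. Plates held 6-12 controls; values are means of 3 biological replicates.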
# [2] = test system: Jurkat; test: cell count relative to DMSO control (fraction of control); higher = more cells (less growth inhibition); conditions: 48 h
SMILES,mean cell size [1],cell count [2]
CN(C)CCc1c[nH]c2ccc(C[C@H]3COC(=O)N3)cc12 [Zolmitriptan] (concentration: 25 µM),0.996 ± 0.017,0.419 ± 0.11
Nc1c2c(nc3ccccc13)CCCC2 [Tacrine·HCl] (concentration: 25 µM),0.9808 ± 0.0065,0.854 ± 0.017
CC[C@H](C)C(=O)O[C@H]1C[C@@H](C)C=C2C=C[C@H](C)[C@H](CC[C@@H]3C[C@@H](O)CC(=O)O3)[C@H]21 [Lovastatin] (concentration: 25 µM),1.16 ± 0.046,0.664 ± 0.15
CCCC(=O)Nc1ccc(OCC(O)CNC(C)C)c(C(C)=O)c1 (stereo not given) [Acebutolol·HCl] (concentration: 25 µM),1.04 ± 0.041,0.798 ± 0.17
COc1cc(NC(C)CCCN)c2ncccc2c1 (stereo not given) [Primaquine Phosphate] (concentration: 25 µM),1.01 ± 0.028,0.742 ± 0.042
CC/C(=C(\c1ccccc1)c1ccc(OCCN(C)C)cc1)c1ccccc1 [Tamoxifen Citrate] (concentration: 25 µM),0.908 ± 0.015,0.314 ± 0.11
CO[C@H]1/C=C/O[C@@]2(C)Oc3c(C)c(O)c4c(O)c(c5c(nc6cc(C)ccn65)c4c3C2=O)NC(=O)/C(C)=C\C=C\[C@H](C)[C@H](O)[C@@H](C)[C@@H](O)[C@@H](C)[C@H](OC(C)=O)[C@@H]1C [Rifaximin] (concentration: 25 µM),0.922 ± 0.039,0.4 ± 0.12
Cc1ncc([N+](=O)[O-])n1CCO [Metronidazole] (concentration: 25 µM),0.928 ± 0.012,0.75 ± 0.047
Cc1cc(C(=O)NNCc2ccccc2)no1 [Isocarboxazid] (concentration: 25 µM),0.965 ± 0.057,0.735 ± 0.1
Clc1ccc2c(c1)CCc1cccnc1C2=C1CCNCC1 [Desloratadine] (concentration: 25 µM),1 ± 0.05,0.702 ± 0.045
COc1ccc(O)cc1 [Mequinol] (concentration: 25 µM),1.15 ± 0.034,0.863 ± 0.063
NNc1nncc2ccccc12 [Hydralazine·HCl] (concentration: 25 µM),0.98 ± 0.075,0.537 ± 0.045
CO[C@H]1C[C@@H]2CC[C@@H](C)[C@@](O)(O2)C(=O)C(=O)N2CCCC[C@H]2C(=O)O[C@H]([C@H](C)C[C@@H]2CC[C@@H](OC(=O)C(C)(CO)CO)[C@H](OC)C2)CC(=O)[C@H](C)/C=C(\C)[C@@H](O)[C@@H](OC)C(=O)[C@H](C)C[C@H](C)/C=C/C=C/C=C/1C [Temsirolimus] (concentration: 25 µM),0.686 ± 0.018,0.358 ± 0.15
Cc1ccc(C(=O)c2cc(O)c(O)c([N+](=O)[O-])c2)cc1 [Tolcapone] (concentration: 25 µM),0.966 ± 0.023,0.864 ± 0.15
CCN(CC)C(=O)/C(C#N)=C/c1cc(O)c(O)c([N+](=O)[O-])c1 [Entacapone] (concentration: 25 µM),1.06 ± 0.055,0.519 ± 0.059
OC(Cn1cncn1)(Cn1cncn1)c1ccc(F)cc1F [Fluconazole] (concentration: 25 µM),0.969 ± 0.054,0.325 ± 0.14
O=P(O)(O)C(O)(Cc1cccnc1)P(=O)(O)O [Risredonic Acid] (concentration: 25 µM),0.964 ± 0.048,0.428 ± 0.091
CN1CCN(C2=Nc3ccccc3Oc3ccc(Cl)cc32)CC1 [Loxapine Succinate] (concentration: 25 µM),0.908 ± 0.024,1.16 ± 0.1
CCCCCCCCCCCCCCCC(=O)O[C@@H]1[C@@H](O)[C@@H](O)[C@@H]([C@H](NC(=O)[C@@H]2C[C@@H](CCC)CN2C)[C@H](C)Cl)O[C@@H]1SC [Clindamycin Palmitate·HCl] (concentration: 25 µM),1 ± 0.044,0.725 ± 0.025
Cn1c(=O)c2c(ncn2C)n(C)c1=O [Caffeine] (concentration: 25 µM),0.986 ± 0.046,1 ± 0.093
O=c1[nH]cc(F)c(=O)[nH]1 [Fluorouracil (5-Fluorouracil)] (concentration: 25 µM),1.12 ± 0.037,0.379 ± 0.023
CC(=O)OCC(=O)[C@@]1(O)CC[C@H]2[C@@H]3CCC4=CC(=O)CC[C@]4(C)[C@@]3(F)[C@@H](O)C[C@@]21C [Fludrocortisone Acetate] (concentration: 25 µM),0.932 ± 0.058,0.63 ± 0.033
CN1CCN(CCCN2c3ccccc3Sc3ccc(C(F)(F)F)cc32)CC1 [Trifluoperazine·HCl] (concentration: 2.5 µM),1.072 ± 0.01,0.776 ± 0.13
CCOC(=O)[C@H](CCc1ccccc1)N[C@H]1CCc2ccccc2N(CC(=O)O)C1=O [Benazepril·HCl] (concentration: 25 µM),0.965 ± 0.012,0.885 ± 0.035
CC(c1cc2ccccc2s1)N(O)C(N)=O (stereo not given) [Zileuton] (concentration: 25 µM),1 ± 0.038,0.839 ± 0.068

SMILES,mean cell size [1],cell count [2]
Cc1cccc(C)c1OCC(=O)N[C@@H](Cc1ccccc1)[C@@H](O)C[C@H](Cc1ccccc1)NC(=O)[C@H](C(C)C)N1CCCNC1=O [Lopinavir] (concentration: 25 µM),0.8546 ± 0.0077,0.373 ± 0.029
CC1Cc2ccccc2N1NC(=O)c1ccc(Cl)c(S(N)(=O)=O)c1 (stereo not given) [Indapamide] (concentration: 25 µM),0.978 ± 0.023,0.497 ± 0.11
NCCNCCNCCN [Trientine Dihydrochloride] (concentration: 25 µM),0.949 ± 0.04,1.02 ± 0.14
CC(C(=O)O)c1cccc(Oc2ccccc2)c1 (stereo not given) [Fenoprofen Calcium] (concentration: 25 µM),0.901 ± 0.05,0.314 ± 0.15
C#C[C@]1(O)CC[C@H]2[C@@H]3CCc4cc(O)ccc4[C@H]3CC[C@@]21C [Ethinyl Estradiol] (concentration: 25 µM),1.22 ± 0.075,0.263 ± 0.035
O=C(O)C(=O)O.[NH-][C@@H]1CCCC[C@H]1[NH-].[Pt+2] [Oxaliplatin] (concentration: 25 µM),1.01 ± 0.034,0.326 ± 0.057
CN(Cc1cnc2nc(N)nc(N)c2n1)c1ccc(C(=O)N[C@@H](CCC(=O)O)C(=O)O)cc1 [Methotrexate] (concentration: 25 nM),1.16 ± 0.035,0.499 ± 0.093
CCCCCN(C)CCC(O)(P(=O)(O)O)P(=O)(O)O [Ibandronate·Na Monohydrate] (concentration: 25 µM),0.941 ± 0.063,0.298 ± 0.14
COc1cccc2c1C(=O)c1c(O)c3c(c(O)c1C2=O)C[C@@](O)(C(C)=O)C[C@@H]3O[C@H]1C[C@H](N)[C@H](O)[C@H](C)O1 [Daunorubicin·HCl] (concentration: 25 nM),1.04 ± 0.037,0.711 ± 0.11
C[C@]12CC[C@@H]3c4ccc(O)cc4CC[C@H]3[C@@H]1CC[C@@H]2O [Estradiol] (concentration: 25 µM),0.892 ± 0.026,0.711 ± 0.1
COc1cc2c(cc1OC)C(=O)C(CC1CCN(Cc3ccccc3)CC1)C2 (stereo not given) [Donepezil·HCl] (concentration: 25 µM),1.032 ± 0.0096,0.487 ± 0.13
CCOC(=O)C1=C(C)NC(C)=C(C(=O)OC)C1c1cccc(Cl)c1Cl (stereo not given) [Felodipine] (concentration: 25 µM),0.9169 ± 0.007,0.922 ± 0.12
CN(C)CCC=C1c2ccccc2COc2ccccc21 [Doxepin·HCl] (concentration: 25 µM),0.978 ± 0.049,0.988 ± 0.13
Cc1cn([C@@H]2C[C@@H](O)[C@H](CO)O2)c(=O)[nH]c1=O [Telbivudine] (concentration: 25 µM),0.927 ± 0.037,1.04 ± 0.17
Clc1ccc2nsnc2c1NC1=NCCN1 [Tizanidine·HCl] (concentration: 25 µM),1.01 ± 0.014,0.771 ± 0.054
O=C1Cc2cc(CCN3CCN(c4nsc5ccccc45)CC3)c(Cl)cc2N1 [Ziprasidone] (concentration: 25 µM),0.98 ± 0.062,0.838 ± 0.098
COc1ccc2c(c1)c(CC(=O)O)c(C)n2C(=O)c1ccc(Cl)cc1 [Indomethacin] (concentration: 25 µM),0.971 ± 0.046,0.482 ± 0.087
CO[C@H]1/C=C/O[C@@]2(C)Oc3c(C)c(O)c4c(O)c(c(/C=N/N5CCN(C6CCCC6)CC5)c(O)c4c3C2=O)NC(=O)/C(C)=C\C=C\[C@H](C)[C@H](O)[C@@H](C)[C@@H](O)[C@@H](C)[C@H](OC(C)=O)[C@@H]1C [Rifapentine] (concentration: 25 µM),0.887 ± 0.025,0.275 ± 0.088
CC(C)[C@H](N)C(=O)OCCOCn1cnc2c(=O)nc(N)[nH]c21 [Valacyclovir·HCl] (concentration: 25 µM),0.987 ± 0.03,0.332 ± 0.065
OCCN1CCN(CCCN2c3ccccc3Sc3ccc(Cl)cc32)CC1 [Perphenazine] (concentration: 2.5 µM),1 ± 0.029,0.556 ± 0.11
CC(N)C12CC3CC(CC(C3)C1)C2 (stereo not given) [Rimantadine·HCl] (concentration: 25 µM),1.02 ± 0.055,0.697 ± 0.067
CC(C)Nc1cccnc1N1CCN(C(=O)c2cc3cc(NS(C)(=O)=O)ccc3[nH]2)CC1 [Delavirdine Mesylate] (concentration: 25 µM),0.942 ± 0.036,0.887 ± 0.099
C[C@@H]1NC(=O)[C@@H](N)CNC(=O)[C@H](C2CCNC(=N)N2)NC(=O)/C(=C/NC(N)=O)NC(=O)[C@H](CNC(=O)CC(N)CCCN)NC1=O.N=C1NCC[C@H]([C@@H]2NC(=O)/C(=C/NC(N)=O)NC(=O)[C@H](CNC(=O)C[C@@H](N)CCCN)NC(=O)[C@H](CO)NC(=O)[C@@H](N)CNC2=O)N1 [Capreomycin Sulfate] (concentration: 25 µM),0.97 ± 0.044,0.544 ± 0.14
COc1c2occc2cc2ccc(=O)oc12 [Methoxsalen (Xanthotoxin)] (concentration: 25 µM),1.04 ± 0.019,0.761 ± 0.14
CC(=O)O[C@H]1C[C@@H]2CC[C@@H]3[C@H](CC[C@@]4(C)[C@H]3C[C@H]([N+]3(C)CCCCC3)[C@@H]4OC(C)=O)[C@@]2(C)C[C@@H]1N1CCCCC1 [Vecuronium Bromide] (concentration: 25 µM),0.858 ± 0.043,0.294 ± 0.13
